Only some compounds are listed: those with a hit (about 7.3% of all), similar ones and a draw of the others.
SNCA viab count: reduces viability of HEK-293 SNCA reporter cells; HEK-293-SNCA-luc viability, GF-AFC fluorescence, 24 h; Potency, µM (doses to about 57.1 µM), without a hit: at the highest dose activity change, negative = cytotoxicity, usual class: cytotoxic; 150,000 compounds, 0.12% hits; AID 1671193;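 note: potency is the fitted concentration of half-maximal effect; 0% = DMSO-treated cells and -100% = medium-only wells without cells; nearly all actives have a fitted effect of over 30% in size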
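Cytotoxicity counterscreen: after 24 h compound treatment of genome-edited SNCA-luciferase HEK-293 cells, live-cell protease substrate GF-AFC read by fluorescence after 30 min; activity scaled between DMSO (0%) and medium-only (-100%), curves Hill-fitted.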
HEK cytotox: HEK 293 cell cytotoxicity | HEK 293 viability, ATP luminescence (CellTiter-Glo), 48-72 h | Potency, µM (highest dose often 115 µM), without a hit: top-dose activity change, negative = cytotoxicity, actives largely listed as inhibitors | 94,000 compounds, 6.6% hits | AID 1345083; note: potency is the fitted concentration of half-maximal effect; nearly all actives have a fitted effect of over 60% in size
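qHTS cytotoxicity; HEK 293, 250 cells/well; compound pinned; 48 or 72 hr, 37 degree Celsius, 5% CO2, 95% humidity; CellTiter-Glo, 10 min RT; luminescence (ATP).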
IP6K1 inh: blocks human inositol hexakisphosphate kinase 1; Q92551; 140,000 compounds, 0.81% hits; activity change, % (series mostly up to about 58 µM); IP6K1 kinase, ADP-Glo luminescence, 2 h; hits give low values; in the data active = activity change below about -25%
Target sequence (Q92551 whole entry, looked up): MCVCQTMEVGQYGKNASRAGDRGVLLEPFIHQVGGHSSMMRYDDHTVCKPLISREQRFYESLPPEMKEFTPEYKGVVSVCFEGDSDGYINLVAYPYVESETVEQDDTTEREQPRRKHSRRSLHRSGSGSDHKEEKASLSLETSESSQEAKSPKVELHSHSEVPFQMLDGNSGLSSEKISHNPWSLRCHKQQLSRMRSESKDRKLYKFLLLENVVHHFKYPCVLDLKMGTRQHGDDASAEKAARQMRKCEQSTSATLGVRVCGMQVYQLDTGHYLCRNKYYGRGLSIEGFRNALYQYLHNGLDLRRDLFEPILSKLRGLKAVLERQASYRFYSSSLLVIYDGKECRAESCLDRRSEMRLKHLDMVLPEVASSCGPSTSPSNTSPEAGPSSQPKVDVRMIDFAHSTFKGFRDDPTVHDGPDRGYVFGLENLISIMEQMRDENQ
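ADP-Glo luminescence measures ADP made by human IP6K1 during a 2 h RT reaction with ATP/IP6 (mix at 1.3 mM/130 uM); top library doses 57.5 and 19.1 uM final.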
NIH3T3 tox: kills NIH 3T3 cells; NIH 3T3 viability, CellTiter-Glo ATP luminescence, 48-72 h; Potency, µM (doses to about 96.7 µM), for the others: at the highest dose activity change, negative = cytotoxicity, actives largely listed as inhibitors; 94,000 compounds, 4.3% hits; AID 1345082; note: potency is the fitted concentration of half-maximal effect; nearly all actives have a fitted effect of over 55% in size
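Cytotoxicity was measured by CellTiter-Glo ATP luminescence after 48 or 72 h compound exposure at 37 °C. Mouse NIH 3T3 fibroblasts were seeded at 400 cells/well and dosed by 23 nL pin transfer.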
FLuc inh: blocks purified firefly luciferase enzyme activity. P08659. 76,000 compounds, 2.5% hits. AID 1347043. Potency, µM (top dose mostly 115 µM), actives largely listed as inhibitors. purified P. pyralis luciferase, luminescence, biochemical; note: potency is the fitted concentration of half-maximal effect; nearly all actives have a fitted effect of over 65% in size
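Purified P. pyralis luciferase (10nM final) in 50mM Tris acetate pH 7.5, 10mM Mg acetate, 0.01% Tween-20, 0.05% BSA with 10uM D-luciferin and 10uM ATP. Compounds titrated qHTS. Luminescence imaged on CCD.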
SNCA expr inh: inhibitors of alpha-synuclein (SNCA) gene expression | 140,000 compounds, 0.17% hits | Potency, µM (top dose mostly 57.2 µM), without a hit: top-dose activity change, negative = inhibition, usual class: inhibitors | AID 1671194 | HEK-293 SNCA-luciferase knock-in, luminescence, 24 h;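 note: potency is the fitted concentration of half-maximal effect; plate controls were DMSO cells for no effect and cell-free wells for full effect; nearly all actives have a fitted effect of over 45% in size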
The depositor's hits bear a star; i = inactive; ? = inconclusive; . = no result given; [ ] = remark or other dose. Unless noted, calls come from the whole dose curve; as a rule, active = well fitted curve in the direction sought with a large enough effect; inconclusive = small, poorly fitted or top-dose-only effect, or another doubt; inactive = no such curve, though single readings can be large; an effect the other way counts as inactive or inconclusive. Unless noted, % is set by controls: 0 for no effect and ±100 for the full control effect.

SMILES | SNCA viab count | HEK cytotox | IP6K1 inh | NIH3T3 tox | FLuc inh | SNCA expr inh
Cc1cccc(OCC(=O)c2ccc3c(c2)N(CC(=O)N(C)Cc2ccccc2)C(=O)CO3)c1 | ? | 22.4µM* | 1.8 | ? | i | ?
CC(=O)N1CCC(NC[C@@H]2C=C(C)[C@H](Cc3nc4ccc(F)cc4[nH]3)C[C@H]2C(C)C)CC1 | -16.2% | ? | 15.3 | 79.4µM* | i | -7.5%
CC(C)c1ccc(S(=O)(=O)c2nnn3c2nc(NCc2ccc(F)cc2)c2ccccc23)cc1 | 9.3% | -25.4% | 10.2 | ? | . | -4.2%
Cc1cccc(-c2cccc(CN3CCC(NC(=O)C4CC4)CC3)c2)c1 | -4.7%[87.6 µM] | ? | 4.5 | ? | . | -13.6%[87.6 µM]
Cc1c(Cl)c(C(=O)N2CCCC(C)(Cc3ccc4c(c3)OCO4)C2)nn1C (centres undefined) | -11.2% | ? | -1.2 | ? | 31.6µM* | 41.5%
CN(C)C[C@@H]1CN(S(C)(=O)=O)C[C@H]1NC(=O)c1ccc(Cl)cc1 | 17.5% | -28.5% | 23.0 | -10.4% | i | 5.5%
CC1=C[C@@H](CN2CCN(c3ccccn3)CC2)[C@H](C(C)C)C[C@H]1Cc1nnc(-c2ccc(C)cc2)o1 | ? | ? | -5.6 | ? | i | ?
CCc1cccc(OCC(=O)c2ccc3c(c2)N(CC(=O)N(C)Cc2ccccc2)C(=O)CO3)c1 | ? | ? | 7.2 | ? | i | -26.1%
Nc1nc(C2CC(N)C2)cc(N2CC(c3nc4ccccc4[nH]3)C2)n1 (centres undefined) | -16.2% | -13.0% | -10.6 | -3.6% | i | 6.5%
Cc1nn(-c2ccc(C(F)(F)F)cc2)c(C)c1[C@@H]1C=C[C@@H](NC(=O)NC(C)C)C1 | ? | 35.5µM* | -15.5 | ? | 14.1µM* | 31.3%[87.6 µM]
Cc1nn2c(c1-c1ccccc1C(C)C)N(C(=O)Cc1ccc(O)cc1)CCC2 | -2.3%[87.6 µM] | ? | 9.0 | ? | i | -15.6%[87.6 µM]
COC(=O)[C@@H]1Cc2c([nH]c3ccccc23)[C@H]2C[C@@H](NCCNC(C)=O)C[C@@H](c3ccccc3F)N21 | 3.7% | ? | -12.2 | 79.4µM* | ? | 24.5%
O=c1[nH]c(C2CCCN(Cc3cccc(-c4cccnc4)c3)C2)nc2ccc(F)cc12 (centres undefined) | -24.4% | ? | 20.5 | ? | i | -2.0%
Cc1cc(OC2CN(C(=O)c3ccccn3)C2)ccc1F | 1.2%[87.6 µM] | 79.4µM* | 9.3 | ? | ? | 18.0%[87.6 µM]
O=C(C1CCN(Cc2ccccc2-c2ccccc2F)CC1)N1CCC(Cc2ccccc2)CC1 | . | 35.5µM* | 18.4 | 35.5µM* | . | .
O=[S+]([O-])(Nc1nncs1)c1ccc2c(c1)OCCN(Cc1ccncc1)C2 | -3.4%[87.6 µM] | 4.5%[172 µM] | -6.9 | ? | i | 13.3%[87.6 µM]
COc1ccc(-c2cc(-c3ccc4cn[nH]c4c3)cn3cncc23)cn1 | -6.7%[87.6 µM] | ? | -8.4 | 44.7µM* | ? | ?
O=C(Cc1c[nH]c2ncc(-c3ccccc3)cc12)Nc1ccc(N2CCOCC2)cc1 | -7.0%[87.6 µM] | 63.1µM* | 10.1 | 25.1µM* | i | ?
O=C(Cn1nc2n(c1=O)CCCC2)Nc1ccc2c(c1)OCCO2 | -5.9% | 12.7% | 0.0 | i | 20µM* | 87.6%
CN(C)C(=O)COC(=O)c1cc(-c2ccc(C3CCNCC3)cc2)c2ccc(-c3ccc(C(F)(F)F)cc3)cc2c1 | 29.9µM* | . | 1.9 | . | . | .
Cc1cccc(-c2cccc(CN3CCC(NC(=O)C4CCCC4)CC3)c2)c1 | -8.4% | i | 0.0 | -9.2% | . | ?
O=c1cc(N2CCOCC2)oc2c(NCC3CCOCC3)nccc12 | ? | -9.1%[172 µM] | -10.4 | 28.2µM* | i | ?
CC1Oc2ccc(NS(=O)(=O)c3ccc(F)cc3)cc2CN(Cc2ccc(F)cc2)C1=O (centres undefined) | 7.1% | 44.7µM* | -8.3 | ? | i | -7.1%
CC(=O)N1CCC(C(=O)N2CCC(c3nc4ncccc4[nH]3)CC2)C1 (centres undefined) | 3.2% | -3.8% | -8.4 | 3.3% | . | 27.8%
O=C(c1ccccn1)N1CC(Oc2ccc3c(c2)OCO3)C1 | 10.6% | ? | -1.4 | -12.1% | . | 150.8%
SMILES | SNCA viab count | HEK cytotox | IP6K1 inh | NIH3T3 tox | FLuc inh | SNCA expr inh
CC(=O)NNc1ncnc2c1cnn2-c1ccccc1 | 1.5% | . | 41.8 | . | . | -8.7%
OC1(CN2CCCCC2)CCN(Cc2ccc(Cl)cc2)C1 (centres undefined) | -24.9% | ? | 8.9 | ? | i | -7.8%
Fc1ccccc1CN1CCNc2cnc(Oc3ccccc3)cc2C1 | 2.0%[87.6 µM] | 79.4µM* | -8.3 | ? | i | -24.6%[87.6 µM]
CCOC(=O)C(Cc1ccc(F)c(N2CCN(C(=O)OC(C)(C)C)CC2)c1)OC (centres undefined) | . | ? | 6.9 | ? | . | .
Cc1cccc(-c2noc([C@@H]3Cc4nc[nH]c4CN3C(=O)Nc3cccc(C#N)c3)n2)c1 | ? | 89.1µM* | 5.6 | 63.1µM* | 35.5µM* | -58.6%[87.6 µM]
COc1cc(C(=O)Nc2ccc(-c3nc4ccccc4o3)c(O)c2)cc(OC)c1OC | -6.6% | . | 1.9 | . | . | 13.8%
O=C(c1ccc(Cl)cc1)N1CCCC(C(=O)N2CCC(c3nc4ncccc4[nH]3)CC2)C1 (centres undefined) | ? | -4.3% | 11.5 | -19.5% | . | 29.2%
COc1ccccc1-c1ccc2c(C(=O)N3CCC(Cc4ccccc4)CC3)nn(C)c2n1 | -4.5% | 79.4µM* | -3.0 | ? | . | -16.9%
COCCNC(=O)c1ccc2nnc(-c3ccc([S+](C)(=O)[O-])cc3)n2c1 | 17.6% | -16.8% | -6.9 | -12.2% | . | -2.5%
CCNc1cc(N2CCC(CCC(=O)NC3CCCC3)CC2)ncn1 | -1.0% | -29.0% | 13.8 | -17.3% | i | 2.24µM*
COc1ccc(-c2ccc3ncc(Nc4cccc(Cl)c4)n3n2)cn1 | -0.7%[87.6 µM] | 44.7µM* | -20.9 | ? | i | -33.9%[87.6 µM]
CCOC(=O)C1(Cc2ccccc2Cl)CCN(C(=O)c2ccsc2)CC1 | 1.0% | 79.4µM* | 6.3 | -24.5% | 25.1µM* | 93.6%
CC(C)Oc1ccc2c(NC(=O)CN3C(=O)CNC3=O)nn(CC(F)(F)F)c2c1 | -3.7% | 3.3% | -14.9 | 4.0% | i | 9.2%
O=C(c1ccc(F)cc1)N1CCN(Cc2ccccc2-c2ccccc2F)CC1 | 3.3%[12.5 µM] | ? | 10.7 | ? | . | -5.7%
O=C(c1ccccn1)N1CCc2nc(C3CC3)nc(-c3ccc(Cl)cc3)c2C1 | -3.6% | -5.1% | -3.4 | 31.6µM* | . | 41.7%
COc1ccc(-n2nc(C)c([C@@H]3C=C[C@@H](NC(=O)NC4CCCCC4)C3)c2C)cc1 | -26.5%[87.6 µM] | ? | 4.1 | ? | ? | 9.9%[87.6 µM]
COCCn1c2c(c(=O)n1-c1ccccc1)CCN(C(=O)c1nc3ccccc3[nH]1)C2 | 6.5%[87.6 µM] | -9.0%[172 µM] | 18.2 | 89.1µM* | i | ?
COc1ccc(Nc2ccnc(N3CCCC(C(=O)N4CCOCC4)C3)n2)cc1 (centres undefined) | -6.5% | ? | -0.2 | -23.7% | . | -12.2%
CSc1cccc(NC(=O)O[C@@H]2CC[C@]3(C)C(CC[C@@H](O)[C@H]3CC(=O)N3CC[C@H](NC(C)=O)C3)[C@]2(C)CO)c1 (some centres undefined) | 1.2% | -8.9% | 8.1 | 0.0% | i | 12.7%
O=C(NCCC1CCCCC1)C1CCCN1C(=O)c1cccc(-c2cccnc2)c1 (centres undefined) | . | ? | -6.9 | ? | . | .

From PubChem
